Source: PubChem BioAssay (Tox21)
Records with an inconclusive call do not appear. Active and inactive are the calls of the source. Unless noted, calls come from the whole dose curve; as a rule, active = well fitted curve in the direction sought with a large enough effect in the repeat runs; inconclusive = weak or mixed curves; inactive = no such curve, though single readings can be large; an effect the other way counts as inactive or inconclusive.

Experiments:
[1] = qHTS assay to identify small molecule antagonists of the sonic hedgehog signaling (Shh) pathway (AID 1259369; calls by dose curve; note: nearly all actives have a fitted effect of over 45% in size)
In short: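 Screening used 3T3Gli1-Luc cells at 2,000 per well, compounds delivered in DMSO, and conditioned medium as agonist stimulus; plates incubated 24hr at 37 C and 5% CO2 before a 30min luciferase step.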

[2] = target: Estrogen receptor beta (Homo sapiens) (UniProt Q92731); experiment: qHTS assay to identify small molecule agonists of the estrogen receptor beta (ER-beta) signaling pathway (AID 1259377; active = well fitted activation curve with a large enough effect in the signal ratio in the repeat runs, not every such curve was filed as active; the % refers to the signal ratio)
In short: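 Agonist mode cell assay in GripTite HEK293T cells expressing an ER-beta fusion that drives beta-lactamase from an Upstream Activator Sequence; 16 hr compound exposure at 37C, then 2 h LiveBLAzer B/G FRET substrate at room temperature, fluorescence read-out.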

[3] = target: Estrogen receptor beta (Homo sapiens) (UniProt Q92731); experiment: qHTS assay to identify small molecule antagonists of the estrogen receptor beta (ER-beta) signaling pathway (AID 1259378; active = well fitted inhibition curve with a large enough effect in the signal ratio in the repeat runs, not every such curve was filed as active; the % refers to the signal ratio)
In short: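 ER-beta-UAS-bla HEK293T (GripTite) cells in 2% charcoal-stripped FBS medium were preincubated 6 hr at 37C, dosed with compound, then stimulated with 1 nM E2 (final) for 16 hr; beta-lactamase reporter read by B/G FRET fluorescence after 2 hr substrate loading.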

[4] = qHTS assay to identify small molecule agonists of the androgen receptor (AR) signaling pathway in the presence of an antagonist - cell viability counter screen (AID 1259379);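 note: MDA-kb2 human breast cancer cells carrying an MMTV luciferase reporter; series mostly up to about 92 µM; nearly all actives have a fitted effect of over 25% in size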
In short: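 In MDA-kb2 cells (human breast carcinoma, MMTV-luciferase), compounds at 15 concentrations plus 3.0uM nilutamide; 16 hr, 37C, 0% CO2; CellTiter-Fluor fluorescence read for viability.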

[5] = qHTS assay to identify small molecule agonists of the estrogen receptor beta (ER-beta) signaling pathway - cell viability counter screen (AID 1259380); note: nearly all actives have a fitted effect of over 30% in size
In short: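 Viability of ER-beta-UAS-bla HEK293T cells was determined by CellTiter-Glo luminescence following 16 hr treatment with test compounds at 37C.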

[6] = qHTS assay to identify small molecule antagonists of the estrogen receptor beta (ER-beta) signaling pathway - cell viability counter screen (AID 1259382); note: series mostly up to about 92 µM; nearly all actives have a fitted effect of over 55% in size
In short: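 Tox21 10K library tested in qHTS format on ER-beta-bla HEK293T cells stimulated with 1nM E2; 16 hr treatment at 37C. Same-well CellTiter-Glo luminescence served as the cell viability measure.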

[7] = qHTS assay to identify small molecule agonists or antagonists of the thyroid stimulating hormone receptor (TSHR) signaling pathway - wild type cell line counter screen (AID 1259384; calls by dose curve)
In short: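 Wild-type HEK293 cells were plated 18 h at 37 C/5% CO2, pin-dosed with compound plus Ro20-1724 medium, held 30 min at room temperature, then given cAMP-d2 and anti-cAMP-cryptate; fluorescence was read after 1 h. Fifteen concentrations, triplicate.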

[8] = target: Thyrotropin receptor (Homo sapiens) (UniProt P16473); experiment: qHTS assay to identify small molecule antagonists of the thyroid stimulating hormone receptor (TSHR) signaling pathway (AID 1259385; calls by dose curve; note: nearly all actives have a fitted effect of over 20% in size)
In short: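 TSHR-HEK293 cells were plated and held 18 h at 37C/5% CO2, then given compound plus Ro20-1724 and stimulated with TSH at 1.5 ng/mL final. After 30 min at room temperature, cAMP was detected with cAMP-d2/anti-cAMP-cryptate (1 h) by fluorescence.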

[9] = qHTS assay to identify small molecule agonists of the estrogen receptor alpha (ER-alpha) signaling pathway in the presence of an antagonist - cell viability counter screen (AID 1259386);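 note: series mostly up to about 92 µM; cells exposed to compounds for 22 h at 37 °C before the viability read; nearly all actives have a fitted effect of over 30% in size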
In short: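 Fluorescent CellTiter-Fluor viability signal from VM7Luc4E2 cells, with the reagent added during the final hour of a 22hr compound exposure at 37C in the presence of 10.0nM ICI-182,780.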

[10] = target: Progesterone receptor (Homo sapiens) (UniProt P06401); experiment: qHTS assay to identify small molecule agonists of the progesterone receptor (PR) signaling pathway (AID 1346784; calls by dose curve; note: nearly all actives have a fitted effect of over 30% in size)
In short: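 Cells (PR-UAS-bla HEK 293T, GripTite) were plated in assay medium containing 2% charcoal-stripped FBS and incubated 6 hr. Test compounds in DMSO were added for 16 hr at 37C. FRET substrate was then loaded for 2 hr at room temperature before fluorescence reading.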

[11] = target: Progesterone receptor (Homo sapiens) (UniProt P06401); experiment: qHTS assay to identify small molecule antagonists of the progesterone receptor (PR) signaling pathway (AID 1346795; active = well fitted inhibition curve with a large enough effect in the signal ratio in the repeat runs, not every such curve was filed as active; the % refers to the signal ratio)
In short: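 Antagonist mode: compounds tested against 1 nM (final) promegestone stimulation in HEK293T cells expressing PR-UAS-bla reporter, 16 hr at 37C, 5% CO2; beta-lactamase activity detected via B/G FRET substrate after 2 hr at room temperature.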

[12] = qHTS assay to identify small molecule antagonists of the progesterone receptor (PR) signaling pathway - cell viability counter screen (AID 1346798); note: series mostly up to about 92 µM; nearly all actives have a fitted effect of over 50% in size
In short: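 Counter screen for cytotoxicity: viability of PR-UAS-bla HEK293T cells was measured with CellTiter-Glo luminescence following 16 hr compound exposure in the presence of R5020.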

[13] = qHTS assay to identify small molecule agonists of the progesterone receptor (PR) signaling pathway - cell viability counter screen (AID 1346799; calls by dose curve; note: nearly all actives have a fitted effect of over 45% in size)
In short: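 Cells (PR-UAS-bla HEK293T) are plated at 3,000/well in 2% charcoal-stripped FBS medium, rested 6 hr, dosed and incubated 16 hr at 37C. CellTiter-Glo is then added and luminescence measured after 30 min at room temperature.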

[14] = qHTS assay to identify small molecule antagonists of the TGF-beta/Smad signaling pathway - cell viability counter screen (AID 1346824); note: nearly all actives have a fitted effect of over 50% in size
In short: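 SBE-bla HEK 293T cells were plated overnight at 37 C, then given compounds in DMSO plus TGF-beta1 (added as 0.25 ng/mL solution) for 5 hr. After the bla read, CellTiter-Glo was added to the same wells and luminescence read after 30 min at room temperature.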

[15] = qHTS assay to identify small molecule agonists of the TGF-beta/Smad signaling pathway - cell viability counter screen (AID 1346829); note: top concentration of the series differs between compounds; nearly all actives have a fitted effect of over 45% in size
In short: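 After overnight seating at 37 C and 5% CO2, reporter cells got compounds for 5 hr and FRET substrate for 2 hr; cell viability then came from CellTiter-Glo luminescence.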

[16] = qHTS assay to identify small molecule agonists of the TGF-beta/Smad signaling pathway (AID 1346859; active = well fitted activation curve with a large enough effect in the signal ratio in the repeat runs, not every such curve was filed as active; the % refers to the signal ratio; note: series mostly up to about 77 µM)
In short: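 Reporter line: HEK 293T with stably integrated SBE-controlled beta-lactamase. Compound exposure lasts 5 hr at 37 C and 5% CO2; substrate loading follows for 2 hr at room temperature, with emission read at 460 and 530 nm.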

[17] = target: Thyrotropin-releasing hormone receptor (Homo sapiens) (UniProt P34981); experiment: qHTS assay to identify small molecule antagonists of the thyrotropin-releasing hormone receptor (TRHR) signaling pathway (AID 1346877; active = well fitted inhibition curve with a large enough effect in the repeat runs, not every such curve was filed as active; note: series mostly up to about 51 µM)
In short: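 In this cell-based calcium flux format, HEK293 cells expressing TRHR received test compound for 5 min before the agonist TRH (1 nM final). Dye loading lasted 2 h at 37 °C.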

[18] = target: Thyrotropin-releasing hormone receptor (Homo sapiens) (UniProt P34981); experiment: qHTS assay to identify small molecule agonists of the thyrotropin-releasing hormone receptor (TRHR) signaling pathway (AID 1346891; calls by dose curve; note: series mostly up to about 58 µM)
In short: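 Cells: TRHR-Hek293, seeded and incubated 18 h. Dye loading: 2 h at 37 °C. Compound added from DMSO stock by pin tool. Read-out: kinetic calcium fluorescence over 3 min.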

Measured: Potency

Sequence of Thyrotropin receptor (Homo sapiens) (P16473 whole entry, looked up): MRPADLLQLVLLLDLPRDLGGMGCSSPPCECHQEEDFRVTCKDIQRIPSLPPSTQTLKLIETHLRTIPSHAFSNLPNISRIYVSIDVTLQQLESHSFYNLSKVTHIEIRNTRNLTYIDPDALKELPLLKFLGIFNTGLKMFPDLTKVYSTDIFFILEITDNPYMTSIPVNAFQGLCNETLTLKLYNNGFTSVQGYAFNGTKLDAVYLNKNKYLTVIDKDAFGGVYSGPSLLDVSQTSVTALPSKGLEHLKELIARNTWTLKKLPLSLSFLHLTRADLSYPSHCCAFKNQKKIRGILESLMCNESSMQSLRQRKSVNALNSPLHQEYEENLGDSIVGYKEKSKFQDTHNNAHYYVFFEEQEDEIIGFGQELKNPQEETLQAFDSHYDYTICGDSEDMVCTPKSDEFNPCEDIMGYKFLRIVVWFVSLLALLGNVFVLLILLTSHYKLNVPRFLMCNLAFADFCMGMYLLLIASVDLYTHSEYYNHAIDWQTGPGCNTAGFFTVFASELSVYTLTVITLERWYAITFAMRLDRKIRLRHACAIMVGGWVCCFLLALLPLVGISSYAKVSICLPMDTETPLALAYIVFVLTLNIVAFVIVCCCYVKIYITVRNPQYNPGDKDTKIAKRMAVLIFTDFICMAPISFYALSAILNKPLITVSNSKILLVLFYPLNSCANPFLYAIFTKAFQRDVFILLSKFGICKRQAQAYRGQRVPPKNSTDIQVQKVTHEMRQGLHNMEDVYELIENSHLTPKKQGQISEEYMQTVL
Sequence of Thyrotropin-releasing hormone receptor (Homo sapiens) (P34981 whole entry, looked up): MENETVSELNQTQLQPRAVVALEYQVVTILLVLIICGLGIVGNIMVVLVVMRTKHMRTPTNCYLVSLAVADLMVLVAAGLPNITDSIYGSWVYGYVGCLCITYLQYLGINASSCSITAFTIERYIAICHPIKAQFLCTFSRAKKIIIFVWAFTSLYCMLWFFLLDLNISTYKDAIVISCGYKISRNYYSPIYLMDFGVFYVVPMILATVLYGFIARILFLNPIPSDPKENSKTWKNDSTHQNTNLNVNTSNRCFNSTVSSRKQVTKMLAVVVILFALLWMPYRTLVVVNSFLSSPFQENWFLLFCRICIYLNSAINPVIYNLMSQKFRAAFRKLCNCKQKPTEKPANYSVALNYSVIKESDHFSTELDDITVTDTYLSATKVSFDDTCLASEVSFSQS
Sequence of Progesterone receptor (Homo sapiens) (P06401 whole entry, looked up): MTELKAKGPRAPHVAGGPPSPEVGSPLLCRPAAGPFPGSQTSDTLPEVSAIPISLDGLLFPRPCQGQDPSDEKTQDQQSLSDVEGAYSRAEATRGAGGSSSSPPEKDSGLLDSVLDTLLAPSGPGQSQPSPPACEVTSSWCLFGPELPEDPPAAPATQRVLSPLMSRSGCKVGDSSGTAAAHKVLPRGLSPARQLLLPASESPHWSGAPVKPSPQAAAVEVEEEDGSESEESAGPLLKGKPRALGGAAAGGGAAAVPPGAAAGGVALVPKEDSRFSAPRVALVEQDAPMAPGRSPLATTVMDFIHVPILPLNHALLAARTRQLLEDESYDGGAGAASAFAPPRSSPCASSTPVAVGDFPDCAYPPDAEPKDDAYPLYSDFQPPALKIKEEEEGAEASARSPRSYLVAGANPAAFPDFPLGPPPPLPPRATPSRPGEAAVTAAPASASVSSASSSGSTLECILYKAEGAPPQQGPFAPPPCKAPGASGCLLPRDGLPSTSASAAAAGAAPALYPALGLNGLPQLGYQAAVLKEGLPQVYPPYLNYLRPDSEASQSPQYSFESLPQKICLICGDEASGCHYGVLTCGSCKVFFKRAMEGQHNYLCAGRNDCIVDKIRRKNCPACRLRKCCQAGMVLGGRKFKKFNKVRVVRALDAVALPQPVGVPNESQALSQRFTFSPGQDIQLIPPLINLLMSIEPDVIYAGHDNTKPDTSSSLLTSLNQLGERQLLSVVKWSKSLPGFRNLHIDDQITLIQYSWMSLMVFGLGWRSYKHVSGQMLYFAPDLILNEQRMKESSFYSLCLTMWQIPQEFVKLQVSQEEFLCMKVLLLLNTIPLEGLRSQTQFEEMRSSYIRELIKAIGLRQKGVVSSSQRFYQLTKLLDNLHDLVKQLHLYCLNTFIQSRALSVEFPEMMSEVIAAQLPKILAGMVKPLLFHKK
Sequence of Estrogen receptor beta (Homo sapiens) (Q92731 whole entry, looked up, the tested form may be a part): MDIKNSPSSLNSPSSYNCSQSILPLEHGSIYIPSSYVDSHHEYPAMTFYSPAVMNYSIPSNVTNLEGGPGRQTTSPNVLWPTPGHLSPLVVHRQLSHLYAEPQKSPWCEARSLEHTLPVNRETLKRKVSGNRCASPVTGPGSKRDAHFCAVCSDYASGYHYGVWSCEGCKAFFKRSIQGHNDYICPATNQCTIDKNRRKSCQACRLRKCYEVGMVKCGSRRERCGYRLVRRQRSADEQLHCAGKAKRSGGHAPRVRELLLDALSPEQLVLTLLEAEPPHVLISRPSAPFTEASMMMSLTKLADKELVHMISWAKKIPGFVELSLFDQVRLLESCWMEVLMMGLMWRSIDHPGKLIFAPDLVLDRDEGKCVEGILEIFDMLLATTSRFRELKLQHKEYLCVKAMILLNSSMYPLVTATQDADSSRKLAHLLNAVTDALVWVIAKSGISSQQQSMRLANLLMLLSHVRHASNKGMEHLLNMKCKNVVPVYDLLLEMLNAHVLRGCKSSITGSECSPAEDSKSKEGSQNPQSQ

CC/C(C)=N/O
inactive: [1] | [2] | [3] | [4] | [5] | [6] | [7] | [8] | [9] | [10] | [11] | [12] | [13] | [14] | [15] | [16] | [17] | [18]

CC(COCC(C)OC(=O)c1ccccc1)OC(=O)c1ccccc1 (centres undefined)
inactive: [1] | [2] | [3] | [4] | [5] | [6] | [7] | [8] | [9] | [10] | [12] | [13] | [14] | [15] | [16] | [18]

NCCNCCNCCN
inactive: [1] | [3] | [4] | [5] | [6] | [7] | [8] | [9] | [10] | [11] | [12] | [13] | [14] | [15] | [16] | [18]

C=C(CC(=O)O)C(=O)O
inactive: [1] | [2] | [3] | [4] | [5] | [6] | [7] | [8] | [9] | [10] | [11] | [12] | [13] | [14] | [15] | [16] | [18]

CC(=O)OCc1ccc2c(c1)OCO2
inactive: [1] | [2] | [3] | [4] | [5] | [6] | [7] | [8] | [9] | [10] | [11] | [12] | [13] | [14] | [15] | [16] | [17] | [18]

C=C(C)CC(C)(C)C
inactive: [1] | [2] | [3] | [4] | [5] | [6] | [7] | [8] | [9] | [10] | [11] | [12] | [13] | [14] | [15] | [16] | [17] | [18]

OCc1ccc(Cl)cc1Cl
inactive: [1] | [2] | [3] | [4] | [5] | [6] | [9] | [10] | [11] | [12] | [13] | [14] | [15] | [16] | [18]

CS(=O)(=O)c1ccc(Cl)cc1
inactive: [1] | [2] | [3] | [4] | [5] | [6] | [7] | [8] | [9] | [10] | [11] | [12] | [13] | [14] | [15] | [16]
